This excerpt belongs to a sample that is enriched for hits.
BLM helicase inh = Bloom syndrome helicase (human) inhibition | recombinant BLM DNA unwinding, fluorescence dequenching | Potency, µM (doses to about 56.1 µM), for the others: top-dose activity change, negative = inhibition, actives largely listed as inhibitors | 350,000 compounds, 0.2% hits | AID 2528;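 also: plate controls were vehicle for no effect and no enzyme for full effect; nearly all actives have a fitted effect of over 35% in size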
KDM4E inh = blocks human JMJD2E demethylase activity; Potency, µM (titrated, usually from 57.1 µM), without a hit: top-dose activity change, negative = inhibition, hits mostly inhibitors; 230,000 compounds, 1.6% hits; JMJD2E catalytic domain, FDH-coupled NADH fluorescence (FDH is formaldehyde dehydrogenase); B2RXH2; active = well fitted inhibition curve with a large enough effect, not every such curve was filed as active; inconclusive = small, poorly fitted or top-dose-only effect, or another doubt; inactive = no such curve, though single readings can be large or run the other way;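 also: 0% = wells with enzyme and -100% = buffer wells without enzyme; nearly all actives have a fitted effect of over 50% in size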
APE1 inh = APE1 (human) endonuclease inhibition | P27695 | recombinant APE1, TAMRA/BHQ-2 abasic DNA cleavage fluorescence | Potency, µM (titrated, usually from 65.8 µM), without a hit: at the top dose activity change, negative = inhibition, hits mostly inhibitors | 350,000 compounds, 0.35% hits | AID 2517;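 also: plate controls were vehicle for no effect and reference inhibitor for full effect; nearly all actives have a fitted effect of over 55% in size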
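APE1 at 0.75 nM preincubated 15 min at room temperature with compound. Reaction then started with 50 nM double-stranded THF-abasic substrate labelled with TAMRA/BHQ-2, and 525/598 nm fluorescence read kinetically. Activity taken as third-minus-first read difference, normalized to DMSO and NSC13755 controls.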
PKM2 activator = PKM2 (human) enzyme activation. Potency, µM (doses to about 57.5 µM), for the others: at the highest dose activation, hits mostly activators. AID 1631. P14618. purified PKM2, Kinase-Glo ATP luminescence, activation; response scale: 0% is enzyme alone, no compound. 260,000 compounds, 0.34% hits; also: nearly all actives have a fitted effect of over 55% in size
Target sequence (P14618 whole entry, looked up): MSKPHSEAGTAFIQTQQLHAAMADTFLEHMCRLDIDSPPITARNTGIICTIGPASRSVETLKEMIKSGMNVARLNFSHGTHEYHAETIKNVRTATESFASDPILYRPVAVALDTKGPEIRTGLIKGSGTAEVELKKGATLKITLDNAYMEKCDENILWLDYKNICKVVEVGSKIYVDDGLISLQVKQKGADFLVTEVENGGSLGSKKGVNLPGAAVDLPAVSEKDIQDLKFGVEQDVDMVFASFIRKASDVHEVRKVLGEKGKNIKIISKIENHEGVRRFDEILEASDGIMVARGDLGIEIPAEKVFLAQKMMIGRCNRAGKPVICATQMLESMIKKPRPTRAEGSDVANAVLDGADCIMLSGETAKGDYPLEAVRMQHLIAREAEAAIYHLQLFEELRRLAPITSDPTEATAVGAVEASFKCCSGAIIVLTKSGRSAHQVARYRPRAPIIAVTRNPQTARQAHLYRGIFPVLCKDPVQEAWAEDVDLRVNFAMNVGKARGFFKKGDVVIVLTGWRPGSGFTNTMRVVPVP
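Purified hPK-M2 (>95% pure) converted ADP (0.1 mM final) to ATP with 0.5 mM PEP in 50 mM imidazole pH7.2, KCl, MgCl2, Tween 20, BSA; 1 h at room temperature. ATP detected by Kinase-Glo luminescence.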
RECQ1 helicase = blocks DNA unwinding by human RECQ1. AID 2549. Potency, µM (series often up to 57.3 µM), inactives show top-dose activity, negative = inhibition, most hits filed as inhibitors. P46063. RECQ1 DNA unwinding, red fluorescence kinetic read. 240,000 compounds, 0.54% hits;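 also: plate controls were vehicle for no effect and no enzyme for full effect; nearly all actives have a fitted effect of over 30% in size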
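RECQ1T1 50 nM; forked duplex (20 bp + 30-nt ss tails) 200 nM, ATP 2 mM final; pH 8.0, 2 mM MgCl2, 2.5 ug/ml poly(dI-dC); 15 min compound preincubation; discontinuous kinetic read over 2 h at RT.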
* hit, by the source's call; i = inactive; ? = inconclusive; . = no result shown; ! = a repeat was not active; [ ] = another dose, or the depositor's remark. Unless noted, calls follow the shape of the dose curve; as a rule, active = well fitted curve in the direction sought with a large enough effect; inconclusive = small, poorly fitted or top-dose-only effect, or another doubt; inactive = no such curve, though single readings can be large; an effect the other way counts as inactive or inconclusive. Unless noted, % is scaled to controls: 0 for no effect and ±100 for the full control effect; potency is read from the fitted curve at half-maximal effect.

SMILES	BLM helicase inh	KDM4E inh	APE1 inh	PKM2 activator	RECQ1 helicase
Cc1ccc(S(=O)(=O)c2c(N)n(Cc3ccco3)c3nc4ccccc4nc23)cc1	-14%	?	-4%	?	-4%
O=c1c2ncn([C@@H]3O[C@@H]4COP(=O)(O)O[C@H]4[C@H]3O)c2nc2[nH]c(-c3ccccc3)cn12	0%	.	-6%	.	5%
CC1(C)CCC[C@@](C)([C@H]2CC[C@]3(C)[C@@H]2[C@H](O)CC2[C@@]4(C)CC[C@H](O)C(C)(C)[C@@H]4[C@@H](O)C[C@]23C)O1 (stereo partly drawn)	-10%	.	12%	.	-4%
COc1ccc(CCNC(=O)C2CC2)cc1OC	-1%	5%	0%	-16%	4%
C=CC1=C2C=C(C3CC3)N(C3CCCC3)C=C2C(=O)C(C)(OC(=O)c2ccco2)C1=O (stereo not drawn)	-19%[12.4 µM]	-16%[11.4 µM]	-3%[12.4 µM]	-5%[11.5 µM]	12%[11.5 µM]
COC(=O)C1=C(C)N(Cc2ccccc2)[C@]23O[C@](C(=O)OC)(C(=O)N2C1c1ccccc1)C1CCOC(=O)C13 (stereo partly drawn)	2%[12.4 µM]	.	34%[12.4 µM]	.	-3%[11.5 µM]
CCN(CC)S(=O)(=O)c1ccc(C(=O)NCc2n[nH]c(=S)n2-c2ccccc2OC)cc1	0%	8%	-3%	-9%	-11%
c1ccc(-c2cn3nc4c(nc3n2)CCCC4)cc1	-10%	32µM*	-11%	-34%	i
CC1CC(C)CN(c2ccc([N+](=O)[O-])cc2-c2nn[nH]n2)C1 (stereo not drawn)	2%	3.2µM*	-2%	-4%	-7%
CCS(=O)(=O)c1ncc(N(Cc2ccco2)Cc2sccc2C)c(C(=O)Nc2cc(C)ccc2C)n1	-9%	.	.	.	.
O=C(Cl)CCCCCCCC(=O)Cl	4%	.	13%	.	-2%
Cc1ccc(S(=O)(=O)N2CCC(n3nnc4cc(C)ccc43)CC2)cc1	-1%	-5%	4%	0%	1%
CC(C)N(C)C	.	.	2%	.	0%
CCN=c1scc(C)n1/N=C/c1ccc(O)c(O)c1O	-19%	11µM*	?	?	25µM*
Oc1ccc2c(c1)OCC1(O)Cc3cc(O)c(O)cc3C21 (stereo not drawn)	-2%	14µM*	-1%	.	-3%
Cc1ccc(C)c(-n2nnnc2SCC(=O)c2ccc3c(c2)NC(=O)CO3)c1	-15%	7%	-4%	14µM*	i
O=[N+]([O-])c1ccc2c(c1)ncn2CCc1ccccc1	-1%	.	-16%	7.1µM*	.
COC(=O)N/N=C/c1ccc(-c2cccc(Cl)c2)o1	4%	-13%	4%	-17%	i
Cc1cccn2c(=O)c3cc(C(=O)NC4CCCCC4)c(=N)n(Cc4ccccc4)c3nc12	-27%	.	9.5µM*	23%	.
Cn1ccc2cc3c(cc21)CCN3C(=O)Nc1cccnc1	-22%	35µM*!	?	.	i
O=C(Cc1ccc2c(c1)OCCO2)N1CCN(S(=O)(=O)c2cccc(C(F)(F)F)c2)CC1	5%	-3%	-1%	21%	-3%
O=C(NCc1cccs1)C1CCN(S(=O)(=O)N2CCCC2)CC1	-3%	-4%	2%	0%	-11%
COc1ccc(OC)c(CNC(=O)c2cc(S(=O)(=O)N3CCC(C)CC3)cn2C)c1	-4%	.	.	.	.
Cc1cc(O)ccc1Nc1nc2ccccc2nc1Nc1ccc(O)cc1C	-11%	25µM*	8%	-1%	-7%
Cc1ccc(C(=O)NCC(=O)OCc2c(F)cccc2Cl)cc1	.	.	32%	.	.
SMILES	BLM helicase inh	KDM4E inh	APE1 inh	PKM2 activator	RECQ1 helicase
c1coc(-c2nc3c4c5c(sc4ncn3n2)CCCC5)c1	-3%	1%	?	1%	4%
CCOC(=O)CCN1C(=O)[C@H]2[C@H]3[C@H](O)[C@H](O)C/C(=N/OCC(C)C)[C@@H]3CC[C@@H]2C1=O	-1%[12.4 µM]	.	?	.	-4%[11.5 µM]
C=CCn1c(SCC(=O)NC(=O)NCc2ccco2)nc2sc(CC)cc2c1=O	-21%	-5%	32µM*	-1%	-26%
COc1ccc(OC)c(S(=O)(=O)N2Cc3ccccc3CC2C(=O)Nc2ccc(C(C)=O)cc2)c1 (stereo not drawn)	-11%	.	.	.	.
O=C1CSC(=S)N1/N=C/c1cc(Br)ccc1O	-4%	.	3%	-54%	.
O=C(/C=C/c1ccco1)Oc1cc(Br)cc(/C=N/NC(=O)c2ccccc2O)c1	-8%	25µM*	-6%	2%	-8%
CN(C)/C=C1\SC(=S)N(c2ccc(Br)cc2)C1=O	4%	3%	28µM*	-7%	32µM*
COc1ccccc1C1NC(c2ccccc2OC)C(C)C(=O)C1C (stereo not drawn)	-5%	6%	0%	6%	-10%
COc1cc(OC)cc(-c2nnc3n2N=C(c2cc(OC)ccc2OC)CS3)c1	5%	.	-4%	.	8%
Cc1ccc2nc(N3CCN(c4cccc(C)c4C)CC3)c3nnnn3c2c1	-2%	3.5µM*	-2%	3%	-6%
CSc1ccc(/C=N/N2CCN(Cc3ccccc3)CC2)cc1	-8%	11µM*	3%	-5%	2%
CC(=O)N(/C=C1\SC(=S)N(c2ccccc2)C1=O)c1ccccc1	-7%	-1%	-10%	3%	32µM*
C[C@@H]1O[C@@H](OC[C@H]2O[C@@H](Oc3c(-c4ccc(O)c(O)c4)oc4cc(O)cc(O)c4c3=O)[C@H](O)[C@@H](O)[C@@H]2O)[C@H](O)[C@H](O)[C@H]1O	-6%	14µM*	?	6%	-4%
CCOC(=O)c1c(C)oc2c1c(C=NCC1CCCO1)c(O)c1ccccc12 (stereo not drawn)	-2%	5%	5%	-1%	18%
COc1ccc(C(=O)Oc2ccc3c(-c4ccc(OC)cc4)cc(=O)oc3c2)cc1	-6%	6%	4%	.	-7%
N#C/C(=C\c1ccc(O)c(O)c1)C(=O)Nc1ccccc1	-19%	16µM*	?	.	-11%
Nc1c(C=C2C=CC(=O)C=C2)c(=O)nc2sc(CC(=O)N3CCCCC3)nn12	-1%	.	65%	.	.
CSc1nc(N)nc(SCC(=O)Nc2ccc(Cl)cc2)c1C#N	-1%	?	-4%	4µM*	-1%
O=C(CSc1ccc2nnc(-c3ccccn3)n2n1)N1CCN(c2ccccc2)CC1	-7%	4%	15%	6%	40µM*

Bioassay records deposited in PubChem BioAssay by National Center for Advancing Translational Sciences (NCATS).
